{"source": "PubChem BioAssay (NCATS)", "note": "Values joined by “and” are separate entries in the source; they are usually repeats but may differ in a detail not shown here. Identical values can stand only once. Results filed as inconclusive are left out. Entries that show only a call come without a potency. Active and inactive are the calls of the source. Calls come from the whole dose curve; as a rule, active = well fitted curve in the direction sought with a large enough effect; inconclusive = small, poorly fitted or top-dose-only effect, or another doubt; inactive = no such curve, though single readings can be large; an effect the other way counts as inactive or inconclusive.", "data": [{"assay": "qHTS of pediatric cancer cell lines to identify multiple opportunities for drug repurposing: Primary screen for MG 63 (6-TG R) cells (AID 1347105); note: nearly all actives have a fitted effect of over 50% in size; note: potency is the fitted concentration of half-maximal effect", "settings": "MG 63 (6-TG R) viability, CellTiter-Glo, 48 h; series mostly up to 46 µM", "method_in_brief": "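Cells seeded at 500-1,000 cells/well in growth media, rested 5 hours at 37 degrees C, 5% CO2, then dosed; MIPE compounds at 11-point (from 0.78 nM) and NPC at 8-point (from 0.59 nM) final concentrations. Viability by CellTiter-Glo luminescence after 48 hours.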", "values": [{"smiles": "Cc1cc2c(C(C)C)c(O)c(O)c(C=O)c2c(O)c1-c1c(C)cc2c(C(C)C)c(O)c(O)c(C=O)c2c1O", "Potency": "21.1 µM (active) and 23.5 µM (active)"}, {"smiles": "NS(=O)(=O)c1cc2c(cc1Cl)NC=NS2(=O)=O", "Potency": "inactive"}, {"smiles": "COc1cc2c(cc1OC)CN(CCc1ccc(NC(=O)c3cccc4c(=O)c5cccc(OC)c5[nH]c34)cc1)CC2", "Potency": "inactive"}, {"smiles": "CC1(C)SCCN(S(=O)(=O)c2ccc(OCC#CCO)cc2)[C@@H]1C(=O)NO", "Potency": "inactive"}, {"smiles": "CCCc1nc2c(C)cc(-c3nc4ccccc4n3C)cc2n1Cc1ccc(-c2ccccc2C(=O)O)cc1", "Potency": "inactive"}, {"smiles": "CC(C)NCC(O)COc1ccc(COCCOC(C)C)cc1", "note": "(configuration not stated)", "Potency": "inactive"}, {"smiles": "NCCc1ccc(O)c(O)c1", "Potency": "inactive"}, {"smiles": "Oc1ccc(C2CNCCc3c2cc(O)c(O)c3Cl)cc1", "note": "(configuration not stated)", "Potency": "inactive"}, {"smiles": "CCC(C)n1ncn(-c2ccc(N3CCN(c4ccc(OC[C@H]5CO[C@](Cn6cncn6)(c6ccc(Cl)cc6Cl)O5)cc4)CC3)cc2)c1=O", "note": "(some centres not stated)", "Potency": "inactive"}, {"smiles": "CCc1ccc(CCOc2ccc(CC3SC(=O)NC3=O)cc2)nc1", "note": "(configuration not stated)", "Potency": "inactive"}, {"smiles": "O=c1n(CCCN2CCN(c3cccc(Cl)c3)CC2)nc2ccccn12", "Potency": "inactive"}, {"smiles": "CNC(=O)c1ccc(N2C(=S)N(c3ccc(C#N)c(C(F)(F)F)c3)C(=O)C2(C)C)cc1F", "Potency": "inactive"}, {"smiles": "Cc1cnc(NC(=O)C2=C(O)c3ccccc3S(=O)(=O)N2C)s1", "Potency": "inactive"}, {"smiles": "Nc1ccc(S(=O)(=O)Nc2ccnn2-c2ccccc2)cc1", "Potency": "inactive"}, {"smiles": "NC(=O)c1cnccn1", "Potency": "inactive"}, {"smiles": "CCCCNc1cc(C(=O)O)cc(S(N)(=O)=O)c1Oc1ccccc1", "Potency": "inactive"}, {"smiles": "Cc1ccccc1C(OCCN(C)C)c1ccccc1", "note": "(configuration not stated)", "Potency": "inactive"}, {"smiles": "Cc1[nH]c(=O)c(C#N)cc1-c1ccc2nccn2c1", "Potency": "inactive"}, {"smiles": "OC(CCN1CCCCC1)(c1ccccc1)C1CC2C=CC1C2", "note": "(configuration not stated)", "Potency": "inactive"}, {"smiles": "NC(=O)c1ccc(I)c([N+](=O)[O-])c1", "Potency": "inactive"}, {"smiles": "CC(c1cc2ccccc2s1)N(O)C(N)=O", "note": "(configuration not stated)", "Potency": "inactive"}, {"smiles": "O=C1CCC(N2C(=O)c3ccccc3C2=O)C(=O)N1", "note": "(configuration not stated)", "Potency": "inactive"}, {"smiles": "O=C(O)COCCN1CCN(C(c2ccccc2)c2ccc(Cl)cc2)CC1", "note": "(configuration not stated)", "Potency": "inactive"}, {"smiles": "Clc1cccc(Cl)c1NC1=NCCN1", "Potency": "inactive"}, {"smiles": "CC(C[N+](C)(C)C)OC(N)=O", "note": "(configuration not stated)", "Potency": "inactive"}, {"smiles": "CS(=O)(=O)c1cccc(CNc2nc(Nc3ccc4c(c3)CCC(=O)N4)ncc2C(F)(F)F)c1", "Potency": "11.8 µM (active)"}, {"smiles": "CC(=O)Oc1ccccc1C(=O)O", "Potency": "inactive"}, {"smiles": "O=C(O)CCc1ccc(NCc2cccc(Oc3ccccc3)c2)cc1", "Potency": "inactive"}, {"smiles": "CC(C)(C)NCC(O)c1ccc(O)c(CO)c1", "note": "(configuration not stated)", "Potency": "inactive"}, {"smiles": "c1ccc([C@H]2CN3CCSC3=N2)cc1", "Potency": "inactive"}, {"smiles": "C[C@]12CCC(=O)C=C1CC[C@@H]1[C@@H]2[C@@H](O)C[C@@]2(C)[C@H]1CC[C@]2(O)C(=O)CO", "Potency": "inactive"}, {"smiles": "CNC[C@H](O)c1cccc(O)c1", "Potency": "inactive"}, {"smiles": "N[C@@H]1CONC1=O", "Potency": "inactive"}]}, {"assay": "qHTS of pediatric cancer cell lines to identify multiple opportunities for drug repurposing: Primary screen for control Hh wild type fibroblast cells (AID 1347106);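 note: a drop in luminescence marks cytotoxicity and a rise apparent proliferation; nearly all actives have a fitted effect of over 55% in size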", "settings": "Hh wild-type fibroblast viability, CellTiter-Glo luminescence, 48 h; series mostly up to 46 µM", "method_in_brief": "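Viability after 48 h compound treatment at 37C, 500-1,000 cells/well, read as ATP luminescence with CellTiter-Glo. Primary screens used 11-point (MIPE, 0.78 nM-46 µM) or 8-point (NPC, 0.59 nM-46 µM) final concentrations; follow-up screens used 11-point dilutions.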", "values": [{"smiles": "Cc1cc2c(C(C)C)c(O)c(O)c(C=O)c2c(O)c1-c1c(C)cc2c(C(C)C)c(O)c(O)c(C=O)c2c1O", "Potency": "inactive"}, {"smiles": "NS(=O)(=O)c1cc2c(cc1Cl)NC=NS2(=O)=O", "Potency": "inactive"}, {"smiles": "COc1cc2c(cc1OC)CN(CCc1ccc(NC(=O)c3cccc4c(=O)c5cccc(OC)c5[nH]c34)cc1)CC2", "Potency": "inactive"}, {"smiles": "CC1(C)SCCN(S(=O)(=O)c2ccc(OCC#CCO)cc2)[C@@H]1C(=O)NO", "Potency": "inactive"}, {"smiles": "CCCc1nc2c(C)cc(-c3nc4ccccc4n3C)cc2n1Cc1ccc(-c2ccccc2C(=O)O)cc1", "Potency": "inactive"}, {"smiles": "CC(C)NCC(O)COc1ccc(COCCOC(C)C)cc1", "note": "(configuration not stated)", "Potency": "inactive"}, {"smiles": "NCCc1ccc(O)c(O)c1", "Potency": "inactive"}, {"smiles": "Oc1ccc(C2CNCCc3c2cc(O)c(O)c3Cl)cc1", "note": "(configuration not stated)", "Potency": "inactive"}, {"smiles": "CCC(C)n1ncn(-c2ccc(N3CCN(c4ccc(OC[C@H]5CO[C@](Cn6cncn6)(c6ccc(Cl)cc6Cl)O5)cc4)CC3)cc2)c1=O", "note": "(some centres not stated)", "Potency": "inactive"}, {"smiles": "CCc1ccc(CCOc2ccc(CC3SC(=O)NC3=O)cc2)nc1", "note": "(configuration not stated)", "Potency": "inactive"}, {"smiles": "O=c1n(CCCN2CCN(c3cccc(Cl)c3)CC2)nc2ccccn12", "Potency": "inactive"}, {"smiles": "CNC(=O)c1ccc(N2C(=S)N(c3ccc(C#N)c(C(F)(F)F)c3)C(=O)C2(C)C)cc1F", "Potency": "inactive"}, {"smiles": "Cc1cnc(NC(=O)C2=C(O)c3ccccc3S(=O)(=O)N2C)s1", "Potency": "inactive"}, {"smiles": "Nc1ccc(S(=O)(=O)Nc2ccnn2-c2ccccc2)cc1", "Potency": "inactive"}, {"smiles": "NC(=O)c1cnccn1", "Potency": "inactive"}, {"smiles": "CCCCNc1cc(C(=O)O)cc(S(N)(=O)=O)c1Oc1ccccc1", "Potency": "inactive"}, {"smiles": "Cc1ccccc1C(OCCN(C)C)c1ccccc1", "note": "(configuration not stated)", "Potency": "inactive"}, {"smiles": "Cc1[nH]c(=O)c(C#N)cc1-c1ccc2nccn2c1", "Potency": "inactive"}, {"smiles": "OC(CCN1CCCCC1)(c1ccccc1)C1CC2C=CC1C2", "note": "(configuration not stated)", "Potency": "inactive"}, {"smiles": "CC(c1cc2ccccc2s1)N(O)C(N)=O", "note": "(configuration not stated)", "Potency": "inactive"}, {"smiles": "O=C1CCC(N2C(=O)c3ccccc3C2=O)C(=O)N1", "note": "(configuration not stated)", "Potency": "inactive"}, {"smiles": "O=C(O)COCCN1CCN(C(c2ccccc2)c2ccc(Cl)cc2)CC1", "note": "(configuration not stated)", "Potency": "inactive"}, {"smiles": "Cc1ccc(-n2nc(C(C)(C)C)cc2NC(=O)Nc2ccc(OCCN3CCOCC3)c3ccccc23)cc1", "Potency": "inactive"}, {"smiles": "CC(C)(Sc1ccc(CCN(CCCCC2CCCCC2)C(=O)NC2CCCCC2)cc1)C(=O)O", "Potency": "inactive"}, {"smiles": "Clc1cccc(Cl)c1NC1=NCCN1", "Potency": "inactive"}, {"smiles": "CC(C[N+](C)(C)C)OC(N)=O", "note": "(configuration not stated)", "Potency": "inactive"}, {"smiles": "CS(=O)(=O)c1cccc(CNc2nc(Nc3ccc4c(c3)CCC(=O)N4)ncc2C(F)(F)F)c1", "Potency": "inactive"}, {"smiles": "CC(=O)Oc1ccccc1C(=O)O", "Potency": "inactive"}, {"smiles": "O=C(O)CCc1ccc(NCc2cccc(Oc3ccccc3)c2)cc1", "Potency": "inactive"}, {"smiles": "CC(C)(C)NCC(O)c1ccc(O)c(CO)c1", "note": "(configuration not stated)", "Potency": "inactive"}, {"smiles": "c1ccc([C@H]2CN3CCSC3=N2)cc1", "Potency": "inactive"}, {"smiles": "C[C@]12CCC(=O)C=C1CC[C@@H]1[C@@H]2[C@@H](O)C[C@@]2(C)[C@H]1CC[C@]2(O)C(=O)CO", "Potency": "inactive"}, {"smiles": "CNC[C@H](O)c1cccc(O)c1", "Potency": "inactive"}, {"smiles": "N[C@@H]1CONC1=O", "Potency": "inactive"}]}]}
